In PubChem BioAssay AID1159580 (chemical genetic matrix, 2015):
Several values for one entry are separate records, joined by “and”; a condition that tells them apart may be missing. Equal entries are not always repeated. About 2,000 (36%) of roughly 5,500 compounds were called active. Another 18% or so got no clear call; they are omitted. Rule as the data show it: active = normalized growth mostly below about 0.91 (no sharp cut-off); inconclusive = no clear call, values can overlap the other calls; inactive = mostly above about 0.92. The list shows a part of the results.

Experiment: chemical genetic growth profiling, strain panel (AID 1159580);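 also: tested at 20 µM; growth read once vehicle control cultures reached saturation at 30 °C; 1 = growth at the plate median or of vehicle wells; lower values mean less growth of the strain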
Conditions: growth OD
[1] = S. cerevisiae deletion strains, locus YBR021W, strain FUR4, hits give low values
[2] = S. cerevisiae deletion strains, locus YBR229C, strain ROT2, hits give low values
[3] = S. cerevisiae deletion strains, locus YCL029C, strain bik1, hits give low values
[4] = S. cerevisiae deletion strains, locus YDL035C, strain GPR1, hits give low values
[5] = S. cerevisiae deletion strains, locus YDL074C, strain BRE1, hits give low values
[6] = S. cerevisiae deletion strains, locus YDL101C, strain DUN1, hits give low values
[7] = S. cerevisiae deletion strains, locus YDL185W, strain tfp1, hits give low values
[8] = S. cerevisiae deletion strains, locus YDL192W, strain arf1, hits give low values
[9] = S. cerevisiae deletion strains, locus YDR101C, strain arx1, hits give low values
[10] = S. cerevisiae deletion strains, locus YDR162C, strain NBP2, hits give low values
[11] = S. cerevisiae deletion strains, locus YDR318W, strain mcm21, hits give low values
[12] = S. cerevisiae deletion strains, locus YDR388W, hits give low values
[13] = S. cerevisiae deletion strains, locus YDR502C, strain sam2, hits give low values
[14] = S. cerevisiae deletion strains, locus YEL061C, strain CIN8, hits give low values
[15] = S. cerevisiae deletion strains, locus YER110C, hits give low values
[16] = S. cerevisiae deletion strains, locus YER155C, strain BEM2, hits give low values
[17] = S. cerevisiae deletion strains, locus YER167W, strain BCK2, hits give low values
[18] = S. cerevisiae deletion strains, locus YGL078C, strain dbp3, hits give low values
[19] = S. cerevisiae deletion strains, locus YGL086W, strain mad1, hits give low values
[20] = S. cerevisiae deletion strains, locus YGL248W, strain PDE1, hits give low values
[21] = S. cerevisiae deletion strains, locus YGR135W, strain pre9, hits give low values
[22] = S. cerevisiae deletion strains, locus YGR252W, strain gcn5, hits give low values
[23] = S. cerevisiae deletion strains, locus YHR030C, strain SLT2, hits give low values
[24] = S. cerevisiae deletion strains, locus YHR079C, strain IRE1 (second series), hits give low values
[25] = S. cerevisiae deletion strains, locus YHR094C, strain hxt1, hits give low values
[26] = S. cerevisiae deletion strains, locus YHR129C, strain ARP1, hits give low values
[27] = S. cerevisiae deletion strains, locus YHR200W, strain rpn10, hits give low values
[28] = S. cerevisiae deletion strains, locus YIL066C, strain RNR3, hits give low values
[29] = S. cerevisiae deletion strains, locus YIL073C, strain SPO22, hits give low values
[30] = S. cerevisiae deletion strains, locus YIL125W, strain kgd1, hits give low values
[31] = S. cerevisiae deletion strains, locus YIR030C, strain dcg1, hits give low values
[32] = S. cerevisiae deletion strains, locus YJL095W, strain BCK1, hits give low values
[33] = S. cerevisiae deletion strains, locus YJL134W, strain LCB3, hits give low values
[34] = S. cerevisiae deletion strains, locus YJL168C, strain set2, hits give low values
[35] = S. cerevisiae deletion strains, locus YJL187C, strain SWE1 (second series), hits give low values
[36] = S. cerevisiae deletion strains, locus YJR043C, strain POL32, hits give low values
[37] = S. cerevisiae deletion strains, locus YKL009W, strain mrt4, hits give low values
[38] = S. cerevisiae deletion strains, locus YKL068W, hits give low values
[39] = S. cerevisiae deletion strains, locus YKL085W, strain MDH1 (second series), hits give low values
[40] = S. cerevisiae deletion strains, locus YKL085W, strain MDH1, hits give low values
[41] = S. cerevisiae deletion strains, locus YKR001C, strain vps1, hits give low values
[42] = S. cerevisiae deletion strains, locus YLR039C, strain RIC1, hits give low values
[43] = S. cerevisiae deletion strains, locus YLR058C, strain SHM2, hits give low values
[44] = S. cerevisiae deletion strains, locus YLR102C, strain apc9, hits give low values
[45] = S. cerevisiae deletion strains, locus YLR262C, strain YPT6, hits give low values
[46] = S. cerevisiae deletion strains, locus YLR268W, strain sec22, hits give low values
[47] = S. cerevisiae deletion strains, locus YLR330W, strain CHS5, hits give low values
[48] = S. cerevisiae deletion strains, locus YLR342W, strain FKS1 (second series), hits give low values
[49] = S. cerevisiae deletion strains, locus YLR371W, strain rom2, hits give low values
[50] = S. cerevisiae deletion strains, locus YLR418C, strain cdc73, hits give low values
[51] = S. cerevisiae deletion strains, locus YML016C, strain PPZ1, hits give low values
[52] = S. cerevisiae deletion strains, locus YML032C, strain rad52, hits give low values
[53] = S. cerevisiae deletion strains, locus YML124C, strain tub3, hits give low values
[54] = S. cerevisiae deletion strains, locus YMR078C, strain ctf18, hits give low values
[55] = S. cerevisiae deletion strains, locus YMR223W, strain ubp8, hits give low values
[56] = S. cerevisiae deletion strains, locus YMR307W, strain GAS1, hits give low values
[57] = S. cerevisiae deletion strains, locus YNL067W, strain RPL9B, hits give low values
[58] = S. cerevisiae deletion strains, locus YNL233W, strain BNI4, hits give low values
[59] = S. cerevisiae deletion strains, locus YNL250W, strain rad50, hits give low values
[60] = S. cerevisiae deletion strains, locus YNL271C, strain bni1, hits give low values
[61] = S. cerevisiae deletion strains, locus YNL298W, strain CLA4, hits give low values
[62] = S. cerevisiae deletion strains, locus YNL307C, strain MCK1, hits give low values
[63] = S. cerevisiae deletion strains, locus YNR052C, strain pop2, hits give low values
[64] = S. cerevisiae deletion strains, locus YOL012C, strain htz1
[65] = S. cerevisiae deletion strains, locus YOL147C, strain pex11, hits give low values
[66] = S. cerevisiae deletion strains, locus YOR061W, strain CKA2, hits give low values
[67] = S. cerevisiae deletion strains, locus YOR069W, strain VPS5, hits give low values
[68] = S. cerevisiae deletion strains, locus YOR136W, strain idh2, hits give low values
[69] = S. cerevisiae deletion strains, locus YOR144C, strain elg1, hits give low values
[70] = S. cerevisiae deletion strains, locus YOR184W, strain ser1, hits give low values
[71] = S. cerevisiae deletion strains, locus YOR316C, strain cot1, hits give low values
[72] = S. cerevisiae deletion strains, locus YPR119W, strain clb2, hits give low values
[73] = S. cerevisiae deletion strains, locus YPR141C, strain kar3, hits give low values
[74] = S. cerevisiae deletion strains, locus YPR163C, strain tif3, hits give low values
[75] = S. cerevisiae deletion strains, locus YPR167C, strain met16, hits give low values
[76] = S. cerevisiae deletion strains, strain wtn01, hits give low values

Measured: normalized growth

C/C=C/c1ccc(OC)cc1
inactive: [1] 0.987 | [2] 1.01 | [3] 1.02 | [4] 1.01 | [5] 1.03 | [6] 1.03 | [7] 1.01 | [8] 1.01 | [9] 1.02 | [10] 1.02 | [11] 1 | [12] 1 | [13] 0.998 | [14] 1.01 | [15] 1.02 | [16] 1.01 | [17] 1 | [18] 0.999 | [19] 1.02 | [20] 1.01 | [21] 1 | [22] 1.01 | [23] 1.01 and 0.942 | [24] 1.01 | S. cerevisiae deletion strains, locus YHR079C, strain IRE1, hits give low values 0.948 | [25] 1.01 | [26] 1.01 | [27] 1.01 | [28] 1.01 | [29] 1.03 | [30] 1.01 | [31] 1.02 | [32] 1.03 and 0.941 | [33] 1.01 | [34] 1.01 | [35] 1.03 | [36] 1.01 | S. cerevisiae deletion strains, locus YJR066W, strain TOR1, hits give low values 0.902 | [37] 1.02 | [38] 1 | [39] 1.01 | [40] 1.01 | S. cerevisiae deletion strains, locus YKL190W, strain CNB1, hits give low values 1.01 | [41] 0.998 | [42] 1.03 | [43] 1.01 | [44] 1.01 | S. cerevisiae deletion strains, locus YLR113W, strain HOG1, hits give low values 0.91 | [45] 1.05 | [46] 1.03 | [47] 1.01 | [48] 0.986 | [49] 1.02 | [50] 0.989 | [51] 1.01 | [52] 0.99 | [53] 1.01 | [54] 1.01 | [55] 1.01 | [56] 0.968 | [57] 1.03 | S. cerevisiae deletion strains, locus YNL183C, strain NPR1, hits give low values 0.904 | [58] 1.02 | [59] 1.02 | [60] 1 | [61] 0.988 | [62] 1 | [63] 1.01 | [64] 0.756 | [65] 1.01 | [66] 1.01 | [67] 1.01 | [68] 1.01 | [69] 1 | [70] 1.01 | S. cerevisiae deletion strains, locus YOR231W, strain MKK1, hits give low values 0.953 | [71] 1 | S. cerevisiae deletion strains, locus YPL055C, strain LGE1, hits give low values 1.03 | S. cerevisiae deletion strains, locus YPL256C, strain CLN2, hits give low values 0.927 | [72] 1.01 | [73] 1.01 | [74] 1 | [75] 1.01 | [76] 1.01

Oc1cc(O)cc(/C=C/c2ccccc2)c1
inactive: [1] 1.1 | [2] 1 | [3] 0.973 | [4] 1.01 | [5] 0.983 | [6] 0.978 | [7] 0.959 | [8] 0.977 | [9] 1.04 | S. cerevisiae deletion strains, locus YDR150W, strain NUM1, hits give low values 0.998 | [10] 0.996 | [11] 0.965 | [12] 0.987 | [13] 0.962 | [14] 1 | [15] 0.977 | [16] 0.995 | [17] 1.01 | [18] 0.953 | [19] 0.995 | [20] 0.957 | [21] 0.921 | [22] 0.88 | [23] 1 | [24] 0.976 | [25] 0.987 | [26] 0.99 | [27] 0.981 | [28] 1.01 | [29] 0.963 | [30] 1.01 | [31] 0.983 | [32] 0.961 | [33] 1.01 | [34] 0.974 | [35] 0.966 | [36] 1.03 | [37] 0.964 | [38] 0.994 | [39] 0.994 | [40] 0.994 | [41] 0.987 | [42] 1.03 | [43] 0.996 | [44] 0.992 | [45] 1.02 | [46] 1.02 | [47] 0.993 | [48] 1.07 | [49] 0.933 | [51] 0.998 | [52] 0.993 | [53] 0.982 | [54] 0.984 | [55] 0.977 | [56] 1 | [57] 0.968 | S. cerevisiae deletion strains, locus YNL128W, strain TEP1, hits give low values 0.977 | S. cerevisiae deletion strains, locus YNL153C, strain GIM3, hits give low values 0.96 | [58] 0.981 | [59] 0.935 | [60] 0.984 | [61] 1.02 | [62] 0.991 | [63] 0.977 | S. cerevisiae deletion strains, locus YOL006C, strain TOP1, hits give low values 1.15 | [64] 1.16 | [65] 0.977 | [66] 1.01 | [67] 0.989 | [68] 0.984 | [69] 0.999 | [70] 1.05 | [71] 0.984 | S. cerevisiae deletion strains, locus YPL241C, strain CIN2, hits give low values 1 | [72] 0.978 | [73] 0.969 | [74] 0.99 | [75] 0.957 | [76] 1 | S. cerevisiae strains, strain wild type, hits give low values 1.01
active: [50] 0.797
